Reference: PubChem BioAssay AID1159580 (chemical genetic matrix, 2015)
The campaign covered roughly 5,500 compounds. About 2,000 (36%) were called active. About 18% were inconclusive and are not listed. Cut-off read from the data, not from the text of the source: active = normalized growth mostly below about 0.91 (no sharp cut-off); inconclusive = no clear call, values can overlap the other calls; inactive = mostly above about 0.92. The list shows a part of the results.

Assay: chemical genetic growth profiling, strain panel (AID 1159580);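 note: tested at 20 µM; growth read once vehicle control cultures reached saturation at 30 °C; 1 = growth at the plate median or of vehicle wells; lower values mean less growth of the strain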
Details: S. cerevisiae deletion strains, growth OD

Measured: normalized growth

CC(C)(CO)Cc1cc(C(C)(C)C)c(O)c(C(C)(C)C)c1
inactive: locus YAL013W, strain DEP1, hits give low values 0.972 | locus YAL040C, strain CLN3, hits give low values 0.927 | locus YCL061C, strain MRC1 (second series), hits give low values 0.975 | locus YDR363W, strain ESC2, hits give low values 1.02 | locus YER002W, strain NOP16, hits give low values 0.968 | locus YGR078C, strain PAC10, hits give low values 0.978 | locus YGR229C, strain SMI1, hits give low values 0.898 | locus YNL175C, strain NOP13, hits give low values 0.954 | locus YNL197C, strain WHI3, hits give low values 0.959 | locus YNL224C, strain SQS1, hits give low values 0.962 | locus YNL322C, strain KRE1, hits give low values 0.975 | locus YOR083W, strain WHI5 (second series), hits give low values 0.951
